Sampled rows, rich in hits. Any-hit rate of the full collection: about 3.3%.
Jurkat NFkB inh: lowers PMA/ionomycin-induced NF-kB signal in Jurkat cells. PMA/ionomycin-induced NF-kB luciferase reporter, luminescence. inhibition, % at 4 µM. 330,000 tested, 0.53% active; in the data active means inhibition above about 50%
697 NFkB inh: lowers PMA/ionomycin-induced NF-kB signal in 697 B cells | 697 B-cell NF-kB luciferase reporter, 16 h | inhibition, % at 4 µM | 330,000 tested, 0.33% active; in the data active means inhibition above about 35%
esBAF inh: SWI/SNF esBAF complex inhibition; mouse ES cells, Bmi1-luciferase knock-in reporter, 24 h; 100% = twice the neutral-well signal; reporter increase, % at 12.5 µM; 350,000 tested, 2% active; AID 602393; in the data active means activation above about 40%; inconclusive means no clear call, values can overlap the other calls;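 further: a rise in the Bmi1 reporter signal indicates esBAF inhibition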
Gli-Sufu block: blocks Gli-Sufu signaling in a luciferase reporter; inhibition, % at 5 µM; 340,000 tested, 0.74% active; Sufu-KO-LIGHT fibroblasts, Gli luciferase reporter luminescence;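 active means inhibition above about 55%, limit read from the data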
SMARCA2 act: SMARCA2 function activation, primary screen. 370,000 tested, 1% active. AID 652017. activation, % at 9.1 µM. MG213 cells, MMTV-luciferase reporter, dexamethasone, overnight; in the data active means activation above about 7.8%
Gli antag conf: Gli-SUFU antagonism confirmation, single concentration; Sufu-KO-LIGHT cells, Gli luciferase reporter, luminescence; inhibition, % at 5 µM; shares compounds with Gli-Sufu block; AID 602428; 2,500 tested, 40% active;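 active means mean inhibition at 5 µM reaching about 45%, limit read from the data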
SufuKO cytotox: cytotoxic in Gli-SUFU antagonist counter-screen. shares compounds with Gli-Sufu block. Sufu-KO-LIGHT cells cytotoxicity, ATP luminescence. cytotoxicity, % at 5 µM. 2,500 tested, 32% active;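 active means mean cytotoxicity at 5 µM above about 25%, limit read from the data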;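 further: cells exposed to compound overnight for roughly 16 to 18 hours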
Wnt3a counter: Wnt3a reporter inhibition counter-screen | shares compounds with Gli-Sufu block | Wnt-LIGHT cells, Wnt3a-driven luciferase reporter, luminescence | inhibition, % at 6.25 µM | 2,500 tested, 20% active;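 active means mean inhibition above about 25%, limit read from the data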
A number is an active result; – = inactive; ? = inconclusive; · = no result shown.

SMILES | Jurkat NFkB inh | 697 NFkB inh | esBAF inh | Gli-Sufu block | SMARCA2 act | Gli antag conf | SufuKO cytotox | Wnt3a counter
COc1ccccc1N1C(=O)S/C(=C\c2cc(C)n(C)c2C)C1=O | – | – | · | – | – | · | · | ·
COc1ccc(S(=O)(=O)N(C)C[C@@H]2OCCCC[C@@H](C)Oc3ccc(NC(=O)Nc4cccc5ccccc45)cc3C(=O)N([C@H](C)CO)C[C@H]2C)cc1 | · | · | – | · | · | · | · | ·
O=C(Nc1ccc(S(=O)(=O)N2CCOCC2)cc1)c1ccc2c(c1)OCO2 | – | – | – | – | – | · | · | ·
C=C1C(=O)[C@]23C[C@H]1CCC2[C@@]1(C)C(C[C@@H]3O)[C@](C)(C(=O)O)C[C@H](O)[C@@H]1O (stereo not given in full) | · | · | – | · | – | · | · | ·
CCOC(=O)C1CCCN(CC(O)COC(c2ccccc2)c2ccccc2)C1 (stereo not given) | – | – | – | 69.8 | – | – | – | –
O=C(C[C@H]1CC[C@@H]2[C@H](COC[C@H](O)CN2C(=O)Nc2ccccc2)O1)NCCc1ccncc1 | · | · | – | · | · | · | · | ·
CCNC(=O)Nc1ccc2c(c1)C(=O)N(C)[C@@H]1CC[C@H](CC(=O)Nc3ccccc3)O[C@H]1CO2 | · | · | – | · | · | · | · | ·
Cc1cc(=O)n2nc(N3CCCC(C(=O)NCCCN4CC(C)CC(C)C4)C3)sc2n1 (stereo not given) | – | – | – | 59.8 | – | – | – | –
COC(=O)Cc1[nH]n(-c2nc3ccccc3s2)c(=O)c1C(C)=Nc1ccc(Cl)cc1 | – | – | · | 85.9 | – | 92.5 | – | 103.9
CCCC(=O)NC(c1ccccc1OC)c1ccc2cccnc2c1O (stereo not given) | – | – | · | · | · | · | · | ·
COc1ccccc1CN(C(=O)Cc1cccs1)C(C(=O)NC1CCCC1)c1ccncc1 (stereo not given) | – | – | – | 55.5 | – | – | 26.9 | –
CS(=O)(=O)N1N=C(c2cccs2)CC1c1ccccc1 (stereo not given) | – | – | – | – | – | · | · | ·
O=C(C1CCOCC1)N1CC[C@@H]2[C@H]1c1cc(Br)ccc1N[C@@H]2CO | · | · | – | · | · | · | · | ·
Cc1ccc(-c2csc(NC(=O)CSc3nc(C)cc(=O)[nH]3)n2)cc1 | – | – | · | – | – | · | · | ·
O=C(CCc1nnc(Cc2c[nH]c3ccccc23)o1)NC1CCCC1 | – | – | – | – | – | · | · | ·
O=C(/C=C/c1ccco1)Nc1ccc(-c2nc3ccccc3[nH]2)cc1 | · | · | · | 67 | – | 55 | – | –
COc1ccc2cc([C@@H](C)C(=O)O)ccc2c1 | – | – | – | – | – | – | – | –
C[C@H]1CN([C@@H](C)CO)C(=O)c2cc(C3=CCCCC3)cnc2O[C@@H]1CN(C)Cc1ccc(C(=O)O)cc1 | · | · | – | · | · | · | · | ·
O=C(O)CCCNC(=O)CCCNC(=O)C(c1ccccc1)c1ccccc1 | – | – | · | – | – | – | – | –
Cc1ccc(S(=O)(=O)Nc2ccc3c(c2)C(=O)N([C@@H](C)CO)C[C@@H](C)[C@H](CN(C)C)OCCCC[C@H](C)O3)cc1 | · | · | – | · | · | · | · | ·
O=C(NC1CCCC1)C(c1ccncc1)N(Cc1ccccc1)C(=O)Cc1cccs1 (stereo not given) | – | – | – | – | – | · | · | ·
CCCC(=O)NC1CCc2cc(OC)c(OC)c(OC)c2-c2ccc(OC)c(=O)cc21 (stereo not given) | · | · | · | 56 | – | 58 | 64 | –
O=C(CN(C(=O)c1csnn1)c1ccc(Cl)cc1)NCc1ccc2c(c1)OCO2 | – | – | – | – | – | – | – | –
COc1ccc(-n2c(-c3ccccc3)c[n+]3c2CCC3)cc1 | – | – | – | 72 | – | 80 | 38 | –
C[n+]1c2n(c3ccccc31)N=C(c1ccccc1)CS2 | – | – | – | 60 | – | 72 | 28 | –
SMILES | Jurkat NFkB inh | 697 NFkB inh | esBAF inh | Gli-Sufu block | SMARCA2 act | Gli antag conf | SufuKO cytotox | Wnt3a counter
Cn1nc(-c2ccc(C(=O)N3CCN(Cc4ccccc4)CC3)cc2)c2ccccc2c1=O | – | – | – | – | – | – | – | –
COC(=O)Cc1[nH]n(-c2nc3ccccc3s2)c(=O)c1C(C)=Nc1ccc(C)cc1 | – | – | · | 90.2 | – | 93.6 | – | 106.2
O=C(Nc1cccs1)Nc1c(F)c(F)c(F)c(F)c1F | – | – | · | 67.1 | – | 71.8 | 27.4 | 38.6
Cc1noc(C)c1S(=O)(=O)Nc1ccc2c(c1)C(=O)N([C@@H](C)CO)C[C@H](C)[C@@H](CN(C)Cc1ccc3c(c1)OCO3)OCCCC[C@@H](C)O2 | · | · | – | · | · | · | · | ·
CCCn1cnc2c(SCc3ccccn3)nc(N)nc21 | · | · | – | – | – | · | · | ·
O=C(Nc1ccc2oc(-c3ccccc3)nc2c1)C1CCCO1 (stereo not given) | – | – | · | – | – | · | · | ·
CC(=O)N(C)C[C@@H]1Oc2ncc(-c3cccc(C#N)c3)cc2C(=O)N([C@H](C)CO)C[C@H]1C | · | · | – | · | · | · | · | ·
Cc1ccccc1N1C(=O)c2cccc([N+](=O)[O-])c2C1=O | · | · | · | 65 | – | – | – | –
COc1ccc2c(c1OC)C(=O)OC2C1c2c(cc3c(c2OC)OCO3)CCN1C (stereo not given) | – | – | – | – | – | – | – | –
Cc1c(C)n(C)c2ccc(C(=O)NCCCN3CCN(c4ccccc4F)CC3)cc12 | – | – | – | – | – | · | · | ·
CCC(C)OC(=O)C[N+](C)(C)CCOC1CC2CCC1(C)C2(C)C (stereo not given) | – | – | · | 72.8 | – | 70.8 | 35.7 | –
Cc1ccccc1-c1ccc2c(c1)O[C@@H](CN(C)Cc1ccc(C(=O)O)cc1)[C@@H](C)CN([C@@H](C)CO)S2(=O)=O | · | · | – | · | · | · | · | ·
COc1ccc(CCNC(=O)c2cc3c(=O)n4ccccc4nc3n(CCCN3CCOCC3)c2=N)cc1 | – | – | – | – | – | · | · | ·
CCC(=O)N1CC[C@H]2[C@H](CO)Nc3ccc(-c4ccc(C(=O)N(C)C)cc4)cc3[C@H]21 | · | · | – | · | · | · | · | ·
Fc1ccc(CSc2nnc(-c3cccs3)o2)cc1 | – | – | · | – | – | · | · | ·
C[C@H](NC(=O)C[C@@H]1C[C@H]2c3cc(N(C)C)ccc3O[C@H]2[C@@H](CO)O1)c1ccccc1 | · | · | – | · | · | · | · | ·
CC(C)c1ccc(NC(=O)COc2ccc(F)cc2C(=O)c2cnn(-c3ccccc3)c2)cc1 | – | – | · | – | – | · | · | ·
Cn1cnc(CCNC(=O)C[C@H]2CC[C@@H]3[C@H](COC[C@H](O)CN3C(=O)Nc3ccc(F)cc3)O2)c1 | · | · | – | · | · | · | · | ·
COc1cc2c(c(OC)c1OC)-c1ccc(OC)c(=O)cc1C(NC(=O)c1ccccc1)CC2 (stereo not given) | · | · | · | – | – | · | · | ·

From PubChem BioAssay
